Screens as filed in PubChem.
VP16 counter: VP16 counterscreen qHTS for inhibitors of ROR gamma transcriptional activity. Drosophila S2 Gal4-VP16 UAS-luciferase, luminescence, 20 h. Potency, µM (titrated, usually from 53.6 µM), usual class: inhibitors. 3.5% of 310,000 active. AID 2546, 2010;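 further: Gal4-VP16 expression switched on by copper sulfate through the metallothionein promoter; nearly all actives have a fitted effect of over 50% in size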
RORgamma inh: qHTS for inhibitors of ROR gamma transcriptional activity; 5.4% of 310,000 active; Drosophila S2 Gal4-RORgamma UAS-luciferase reporter, 20 h; Potency, µM (titrated, usually from 53.6 µM), hits mostly inhibitors; Nuclear receptor ROR-gamma (Mus musculus), P51450; further: nearly all actives have a fitted effect of over 60% in size
Target sequence (P51450 whole entry, looked up, the tested form may be a part): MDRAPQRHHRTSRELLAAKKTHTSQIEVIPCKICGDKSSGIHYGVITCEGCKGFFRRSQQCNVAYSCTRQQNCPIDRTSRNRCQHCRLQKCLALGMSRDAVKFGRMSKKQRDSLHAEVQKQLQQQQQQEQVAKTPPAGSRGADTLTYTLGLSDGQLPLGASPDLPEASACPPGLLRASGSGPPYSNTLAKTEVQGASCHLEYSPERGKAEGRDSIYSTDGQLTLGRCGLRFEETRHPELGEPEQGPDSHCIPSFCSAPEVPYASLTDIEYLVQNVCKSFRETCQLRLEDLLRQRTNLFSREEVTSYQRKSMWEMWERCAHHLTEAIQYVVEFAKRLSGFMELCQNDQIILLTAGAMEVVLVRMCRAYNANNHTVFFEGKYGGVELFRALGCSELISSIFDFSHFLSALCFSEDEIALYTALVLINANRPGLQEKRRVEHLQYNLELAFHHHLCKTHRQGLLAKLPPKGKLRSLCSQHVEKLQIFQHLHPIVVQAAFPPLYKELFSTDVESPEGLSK
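Drosophila Schneider cells stably carrying a metallothionein-driven Gal4 DBD–ROR gamma fusion and a UAS-Photinus luciferase reporter were exposed to compound for 1 hr, then induced with copper sulfate (700 uM final) for 20 hr at ambient temperature before luminescence reading.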
Luc counter: Counterscreen for Luciferase (Kinase-Glo TM) Inhibition. AID 1379, 2008. Luciferin 4-monooxygenase (Photuris pensylvanica), Q27757. 0.28% of 200,000 active. Potency, µM (doses to about 38.3 µM), actives largely listed as inhibitors. Kinase-Glo luciferase, ATP luminescence, 8 min; further: nearly all actives have a fitted effect of over 60% in size
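Compounds were added to a substrate mix at pH 7.2 (50 mM imidazole, 10 uM ATP, within the enzyme's linear range), followed by Kinase-Glo detection reagent; luminescence was measured after 8 minutes at ambient temperature.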
Hits are given with their value; n = inactive; u = inconclusive; x = no result given; [ ] = another dose, or the depositor's remark. A selection: hits, their analogues and other compounds. The true share with any hit is near 6.4%. The call rests on the fitted dose curve; in most records, active means well fitted curve in the direction sought with a large enough effect; inconclusive means small, poorly fitted or top-dose-only effect, or another doubt; inactive means no such curve, though single readings can be large; an effect the other way counts as inactive or inconclusive.

SMILES | VP16 counter | RORgamma inh | Luc counter
Cc1ccc2cc(C=O)c(Cl)nc2c1 | n[10 µM] | n | n
Fc1ccc(NC(=S)NCCc2ccccc2)c(F)c1F | n | n | n
CCOC(=O)c1c(NC(=O)c2ccco2)sc2c1CCCC2 | n | n | n
CC1(C)Cc2nc3oc4c(=O)n(CC(=O)Nc5ccccc5)cnc4c3cc2CO1 | n | n | n
COCCCN=Cc1c(-c2ccccc2)[nH]n(-c2nc3ccccc3s2)c1=O | u | 8.9µM | x
C(=C1/CCCC2=C1Nc1ncnn1C2c1ccccc1)/c1ccccc1 (stereo not given) | 3.98µM | 2.82µM | n
O=C(NC(=S)Nc1ccccc1N1CCOCC1)c1ccco1 | 14µM | 14µM | n
Cc1ccc(C(=O)/C=C/c2cc(C#N)n(C)c2C)cc1 | n | n | x
Cc1oc2c(c1C(=O)NCc1cccnc1)C(=O)c1ccccc1C2=O | 4.5µM | u | x
CCC1Oc2ccc(C)cc2N(CC(=O)NCc2cc(OC)ccc2OC)C1=O (stereo not given) | n | n | n
CNC(=S)N/N=C(\C)c1ccc2c(c1)OCO2 | u | 7.08µM | n
COc1cccc(CNC23CC4CC(CC(C4)C2)C3)c1OCc1ccccc1 | n | n | n
O=C(NCCc1ccccc1)c1ccc2c(c1)OCCCO2 | 0.63µM | 0.35µM | x
O=C(O)C1C2CCC(O2)C1C(=O)Nc1ccccc1Br (stereo not given) | n | n | x
Cn1c(=O)c(-c2cccc(Cl)c2)nc2cncnc21 | n | n | n
Cc1cc(C)n(S(=O)(=O)/C=C/c2ccccc2)n1 | n | 16µM | n
O=C(OCC(=O)N1CCOCC1)c1ccc(Br)cc1 | n | n | x
Cc1ccc(OCC(=O)NC(=S)Nc2ccc(Br)c(C)n2)cc1 | n | 2.51µM | n
Cn1cc(CCNC(=O)C2CCC(=O)N(CCc3ccc(Cl)cc3)C2)cn1 (stereo not given) | n | n | x
CCOc1cc(/C=N/NC(=O)C(=O)N/N=C/c2ccc(O)c(OCC)c2)ccc1O | n | u | x
O=C1C(=O)N(C/C=C/c2ccccc2)c2ccccc21 | n | n | x
COC(=O)c1cnc(NNS(=O)(=O)c2ccc(C(F)(F)F)cc2)nc1C(F)(F)F | n | n | x
O=C(Cn1cc(C(F)(F)F)ccc1=O)N/N=C/c1ccc(Cl)cc1 | n | n | n
c1ccc(CN2CCN(C3=Nc4cccc5cccc3c45)CC2)cc1 | n | u | n
Cc1ccc(NC(=O)CN2C(=O)CSc3ccc(S(=O)(=O)N4CCCCC4)cc32)cc1 | n | n | x
SMILES | VP16 counter | RORgamma inh | Luc counter
Cc1c(CCC(=O)O)c(=O)oc2cc(OCc3ccccc3F)ccc12 | n | n | x
O=C(CCSCc1ccccc1F)NCc1ccc(F)cc1 | n | n | x
Cc1cccc(CS(=O)(=O)Cc2ccc(C(=O)NC(C)c3ccccc3)o2)c1 (stereo not given) | n | n | x
O=C(c1cscn1)N1CCCC(N2CCN(c3ccc(F)cc3)CC2)C1 (stereo not given) | n | n | x
NC(=S)NN=C(Cc1ccccc1)Cc1ccccc1 | 5µM | 1.4µM | n
Cc1ccc(-c2nnc(N)o2)cc1 | n | n | n
COc1ccccc1C(=O)CC(=O)c1ccccc1 | n | 10µM | x
COc1ccc(S(=O)(=O)NCCc2cn3nc(C)c(C)nc3n2)cc1F | n | n | x
CC(C)c1ccc(C(CC(=O)O)N2Cc3ccccc3C2=O)cc1 (stereo not given) | n | n | x
COCCCNC(=S)NNC(=O)Cn1nc(C)c(Br)c1C | 11.2µM | 3.16µM | n
Cc1ccc(/C=C/C(=O)c2ccccc(=O)c2O)c(C)c1 | u | 7.1µM | n
O=C1CC(c2ccccc2)CC(O)=C1C=Nc1ccccc1 (stereo not given) | n | n | n
Cc1ccc(NCc2ccc(O)c3ncccc23)cc1 | 1.8µM | 1µM | n
Fc1ccc(-c2cc(-c3ccccc3)nc(-n3cccn3)n2)cc1 | u | 1µM | n
O=[N+]([O-])c1cc2oc3c(c2c(C=NCc2ccncc2)c1O)CCCC3 | u | 12.6µM | n
Cc1ccccc1NC(=S)NCc1ccc2[nH]c3c(c2c1)CCCC3 | 3.5µM | 1.6µM | n
C=CCNC(=O)CC(=O)N/N=C/c1ccc(F)cc1 | n | n | n
Fc1ccc(CN2CCN(C(=S)NCCc3ccccc3)CC2)c(Cl)c1 | n | n | n
Cn1c(=O)c(-c2cc(F)cc(F)c2)nc2cnc(N3CCNCC3)nc21 | n | n | x
CCc1ccc(/C=C2/SC(=S)N(CCCC(=O)Nc3ccccc3C(=O)O)C2=O)cc1 | n | n | x
CC(C)c1nc2sc3c(=O)[nH]cnc3c2c2c1CCC2 | n | n | n
O=C(NC(=O)c1ccccc1O)c1ccc(C(F)(F)F)cc1 | 8.91µM | u | x
CCNC(=S)N1CCN(c2ccccn2)CC1 | n | n | x
O=C(N/N=C/c1ccc2c(c1)OCO2)c1cccs1 | n | n | 13µM
S=C1NCCc2ccc(Cl)cc2C1c1ccccc1 (stereo not given) | 2.5µM | 1.3µM | n
SMILES | VP16 counter | RORgamma inh | Luc counter
Cc1noc(C)c1COC(=O)c1cnc(Cl)c(Cl)c1 | n | n | n
C[n+]1c2n(c3ccccc31)N=C(c1cc(C(C)(C)C)c(O)c(C(C)(C)C)c1)CS2 | 7.94µM | u | n
CCOC(=O)C1CCN(C(=O)C2COc3ccccc3O2)CC1 (stereo not given) | n | n | x
COc1cccc(CNC(=O)CCC2CCCN(C(=O)c3csc(C(C)C)n3)C2)c1 (stereo not given) | n | u | n
CN1CCN(c2ccc(NC(=O)c3ccc4ccccc4c3)cc2)CC1 | u | 11µM | x
Cc1cc(NC(=O)c2c(F)cccc2F)n(-c2nc3ccccc3[nH]2)n1 | 6.3µM | 3.5µM | n
COc1ccc(C2C(C(=O)NCc3ccccn3)CCC(=O)N2c2cc(OC)c(OC)c(OC)c2)cc1 (stereo not given) | n | n | n
CC(C)(C)OC(=O)N1CCN(C(=O)c2[nH]cnc2C(=O)NCC(=O)OCc2ccccc2)CC1 | n | n | x
FC(F)(F)c1cc(-c2ccccc2)nc(-n2cncn2)n1 | n[0.365 µM] | n | n
O=C(Cc1ccc(Cl)cc1Cl)OCC(=O)N1CCN(C(=O)c2ccco2)CC1 | n | n | n
CN(C)CC[C@H](c1ccc(Br)cc1)c1ccccn1 | n | n | n
Cc1ccc(S(=O)(=O)Nc2ncc(C(F)(F)F)cc2Cl)cc1 | n | u | n
COc1ccccc1NC(=S)NC(C)C(c1cccs1)N1CCOCC1 (stereo not given) | u | 13µM | x
COc1ccccc1-c1ccc(SCc2ccc(F)cc2)nn1 | n | n | n
Cc1cc(C)c2c(=O)n(CC(=O)NCCCN3CCN(c4ccccc4F)CC3)sc2n1 | 5µM | 3.5µM | 11µM
O=C(O)CCC(=O)NNC(=O)c1ccc([N+](=O)[O-])cc1 | n | n | x
CC(=O)c1cnc(Nc2nc(C)c3cc(C)c(C)cc3n2)nc1C | n[0.365 µM] | 3.5µM | n
S=C(NNC(=S)Nc1ccccc1)Nc1ccccc1 | u | n | x
O=C(CSc1ccc2ccccc2n1)N/N=C/c1ccccc1O | 3.16µM | 1.41µM | x
O=C(Nc1ccccc1N1CCCCC1)c1ccco1 | n | n | n
CCCc1ccc(C(=O)O/N=C(\N)c2ccccn2)cc1 | 11µM | 13µM | x
COc1ccc(C(=O)C2CCN(C(=O)Nc3ccccc3C)CC2)cc1 | n | n | x
